Assay outcomes deposited in PubChem by several laboratories.
Jurkat NFkB inh: inhibitors of induced NF-kB luciferase reporter, primary screen, TCR NF-kB activation inhibitor project, cell-based, luminescence, uHTS. Jurkat, PMA/ionomycin-induced NF-kB luciferase reporter. inhibition, % at 4 µM. 330,000 tested, 0.53% active. AID 435003, 2010; in the data active means inhibition above about 50%
697 NFkB inh: inhibitors of PMA/ionomycin-induced NF-kB reporter, 697 cells, primary screen, B-cell NF-kB inhibitor project, cell-based, luminescence, uHTS; 697 B-cell NF-kB luciferase reporter, 16 h; inhibition, % at 4 µM; 330,000 tested, 0.33% active; AID 435022, 2010; in the data active means inhibition above about 35%
Gli-Sufu antag: Gli-Sufu pathway antagonists, primary screen, luciferase luminescence, Sufu-KO-LIGHT cells, uHTS; Sufu-KO-LIGHT fibroblasts, Gli luciferase reporter luminescence; inhibition, % at 5 µM; 340,000 tested, 0.74% active; AID 588413, 2011;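 active means inhibition above about 55%, limit read from the data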;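 further: 0% = DMSO-treated cells and 100% = wells with medium but no cells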
esBAF inh: Bmi1 luciferase reporter increase in mESCs, primary screen, esBAF inhibitor project, mouse ES cells, Bmi1 luciferase knock-in, single point; 24 h; 100% = twice the neutral-well signal; reporter increase, % at 12.5 µM; 350,000 tested, 2% active; AID 602393, 2012; in the data active means activation above about 40%; inconclusive means no clear call, values can overlap the other calls;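 further: 0% = median of the plate's neutral control wells and 100% = double that signal; a rise in the Bmi1 reporter signal indicates esBAF inhibition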
SMARCA2 activ: SMARCA2 (BRM) function activators, primary screen, cell-based, luminescence, high throughput; MG213 cells, MMTV-luciferase reporter, dexamethasone, overnight; activation, % at 9.1 µM; 370,000 tested, 1% active; in the data active means activation above about 7.8%;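 further: 0% = vehicle wells and 100% = reference activator wells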
The depositor's hits bear a star; ? = inconclusive; · = no result given. This is a sample that favours compounds with a hit; in the whole collection about 3.3% have one here.

SMILES	Jurkat NFkB inh	697 NFkB inh	Gli-Sufu antag	esBAF inh	SMARCA2 activ
Nc1cccc(C#Cc2ccc3c(=O)c4ccccc4oc3c2)c1	-102	-104	-34	53*	5
CC(NC(=O)c1cc(COc2cccc(C(F)(F)F)c2)on1)c1nccs1 (stereo not drawn)	-57	-11	-35	61*	1
CCC(Sc1nc2ccccc2c(=O)[nH]1)C(=O)Nc1ccc(C(C)=O)cc1 (stereo not drawn)	-52	-54	-28	70*	-1
O=C(COC(=O)CNS(=O)(=O)c1ccc2ccccc2c1)Nc1ccc2c(c1)OCO2	0	8	0	·	-3
COc1ccc(C(C)=O)cc1CSc1nc2ccccc2c(=O)n1-c1ccccc1	2	20	4	8	-1
CCCC(=O)Nc1ccc2c(c1)OC[C@H](C)N(Cc1ccncc1)C[C@H](C)[C@H](OC)CN(C)C2=O	·	·	·	6	·
Clc1ncccc1-c1nnn(-c2ccccc2Br)n1	-21	-11	-38	50*	5
CCC(=O)OCC(=O)N=c1sccn1Cc1ccccc1Cl	-7	15	-8	6	0
Cc1ccc(S(=O)(=O)N2CC[C@@H]3[C@H]2c2cc(C#Cc4cccc(F)c4)ccc2N[C@@H]3CO)cc1	·	·	·	-2	·
O=C(/C=C/c1ccc(Cl)c(Cl)c1)Nc1cccnc1	-25	14	0	42*	3
CC(=NNc1ccc([N+](=O)[O-])cn1)c1ccc(N)cc1	·	·	-76	97*	1
COc1ccc2c(c1)CCc1c(C(=O)N(C)c3ccccc3)noc1-2	-43	-48	-13	56*	0
C=CCN1C(=O)N/C(=C/c2ccc(N3CCOCC3)o2)C1=O	-3	-13	·	·	6
Cc1ccc(S(=O)(=O)N[C@@H]2CC[C@H](CCn3cc(C4CCCCC4)nn3)O[C@H]2CO)cc1	·	·	·	7	·
C[C@H](CO)N1C[C@H](C)[C@H](CN(C)C(=O)C2CCCCC2)OCc2cn(nn2)CCCC1=O	·	·	·	-6	·
CCC(C)C(=O)Nc1ccc(S(=O)(=O)N2CCCC2)cc1 (stereo not drawn)	-5	6	-45	-1	-2
Cn1cc(/C=C(\C#N)C(=O)Nc2ccccc2O)c2ccccc21	-47	-49	-4	64*	·
COc1ccc(NC(=O)Nc2ccc3c(c2)CCC3)cc1	-79	-64	-72	52*	3
C[C@H](CO)N1C[C@H](C)[C@H](CN(C)S(=O)(=O)c2cccs2)Oc2ccc(NC(=O)NC3CCCCC3)cc2C1=O	·	·	·	1	·
CNC(=S)Nc1ccc(OCc2ccccc2)cc1	-22	-10	-15	41*	-2
CCCC(=O)Nc1ccc2c(c1)OC[C@H](C)N(CCC(F)(F)F)C[C@H](C)[C@H](OC)CN(C)C2=O	·	·	·	-5	·
CCOC(=O)c1ccc(NC(=O)c2nn(CC)cc2Br)cc1	-40	-20	-26	30	1
